According to PubChem BioAssay AID651820 (National Center for Advancing Translational Sciences (NCATS), 2012):
Out of some 340,000 compounds screened, about 12,000 (3.5%) were called active. Another 18% or so got no clear call; they are omitted. What follows is part of a selection rich in actives, with near analogues and random picks from the rest. A number with no mark means an inactive call. Calls follow the shape of the dose curve; as a rule, active = well fitted inhibition curve with a large enough effect; inconclusive = small, poorly fitted or top-dose-only effect, or another doubt; inactive = no such curve, though single readings can be large or run the other way.

Test: qHTS Assay for Inhibitors of Hepatitis C Virus (HCV)
Conditions: Huh7.5.1 HCVcc-Cre infection, luciferase reporter, 44 h; series mostly up to 41.8 µM; activity change, negative = inhibition: at the top concentration
How it was run: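 Infectious HCVcc-Cre (~0.5 moi) was added to cells just after compound, with cells seeded 4 h earlier at 1,000 per well. Luciferase activity after 44 h culture reported infection; substrate was incubated 15 min at room temperature before reading.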
% is scaled to controls: 0 for no effect and ±100 for the full control effect; potency is read from the fitted curve at half-maximal effect.

SMILES	activity change, negative = inhibition	Potency
Cc1ccc(C2CCN(C(=S)Nc3cccc(Cl)c3)C2)cc1 (stereo not given)	–	12.6 µM (active)
O=C(O)C1CCN(S(=O)(=O)N2CCOCC2)CC1	–	22.4 µM (active)
Cc1cccc(NC(=O)c2sc3nc4c(c(-c5ccco5)c3c2N)CCC4)c1	-12.9%	–
CC(C)(c1ccccc1)c1ccc(OCCN)cc1	-16.6%	–
Cc1nc(NC(=O)CN(C)S(=O)(=O)c2ccc(Cl)cc2)sc1C	-3.57%	–
CCc1ccc(-n2c(SCc3cc(=O)n4cc(Br)ccc4n3)nc3[nH]ncc3c2=O)cc1	–	10 µM (active)
O=c1[nH]c(N2CCOCC2)nc2ccccc12	9.82%	–
COc1ccc(C2=NN(C(=O)CSc3nnnn3C)C(c3ccco3)C2)cc1 (stereo not given)	0.807%	–
CSc1nsc(SCC(=O)Nc2cc(C(=O)O)ccc2C)n1	28.5%	–
O=C(NC1CCCCC1)c1ccc2c(=O)n(CC3CCCO3)c(=O)[nH]c2c1 (stereo not given)	10.9%	–
COc1ccc(-n2c(C)nc3c(cnn3-c3ccccc3)c2=O)cc1	–	11.2 µM (active)
Cc1ccc(OCCNC(=O)CNC(=O)c2ccc(C)c(C)c2)cc1	5.27%	–
Cc1ccc(NC(=O)C/C(N)=N/O)cc1Cl	-10.7%	–
C/C(CC(=O)Nc1ccc(N(C)C)cc1)=N\NC(=O)c1ccccc1F	1.05%	–
Cc1ccccc1-n1c(SCC(=O)NCc2cccs2)nnc1-c1ccncc1	-5.89%	–
Cc1ccc([C@@H]2CC=C(C(=O)O)[C@H](c3cccc(Cl)c3)N2S(=O)(=O)c2ccc(C)cc2)cc1	23.6%	–
Cc1nc(N)sc1-c1ccccc1	-10.6%	–
COc1ccc(C(=O)NCCCN2CCOCC2)cc1Br	5.73%	–
c1ccc2c(c1)CSc1sccc1C2=C1CCNCC1	–	15.8 µM (active)
COc1ccc(Nc2cc(Cl)ccc2C(=O)O)cn1	7.73%	–
CNC(=O)c1cccc2nc3ccccc3nc12	–	11.2 µM (active)
COc1cccc(CNC(=O)COC(=O)CN2C(=O)NC3(CCCCC3C)C2=O)c1 (stereo not given)	-8.27%	–
CC(C)(C)OC(=O)C[C@@H]1C/C=C\C[C@H](CC(=O)N[C@@H](CO)Cc2ccccc2)C(=O)N[C@H](Cc2ccccc2)COC1=O	-11.5%	–
COc1ccc(N=C2C=CC(=O)O2)cc1	2.73%	–
Cc1ccc(N(CC(=O)Nc2cccc(N(C)S(C)(=O)=O)c2)S(C)(=O)=O)cc1	-11.3%	–

SMILES	activity change, negative = inhibition	Potency
CC(=O)c1ccc(NC(=O)CSc2nc3ccccc3c(=O)n2CCCN2CCOCC2)cc1	-0.979%	–
CC(=O)Nc1cccc(NC(=O)c2ccc3c(c2)CCN3S(C)(=O)=O)c1	11.1%	–
CN(C)C(=O)c1coc2nc3ccccc3nc12	-10.9%	–
Cc1cccc(OCC(O)CN2CCN(CCN3C(=O)c4cccc5cccc(c45)C3=O)CC2)c1C (stereo not given)	–	8.91 µM (active)
O=C(COC(=O)c1cc(S(=O)(=O)N2CCOCC2)ccc1F)NC1CC1	20.7%	–
CC(C)CN(C(=O)CSc1ncnc2sccc12)C1CCS(=O)(=O)C1 (stereo not given)	8.24%	–
COc1ccc(CNC(=O)COC(=O)c2sccc2C)cc1OC	–	inactive
Cc1noc(C)c1NC(=O)Nc1ccc2c(c1)C(=O)N([C@H](C)CO)C[C@H](C)[C@@H](CN(C)C(=O)Nc1ccc(C(F)(F)F)cc1)O2	–	3.98 µM (active)
CN(C(=O)c1cccc(NC(=O)Cc2cccc(NC(=O)C3CCCN(C(=O)C4CC4)C3)c2)c1)C1CCC1 (stereo not given)	-22.6% [at 8.37 µM]	–
CCOc1cc(/C=N/NC(=O)c2cc(-c3ccccc3)nc3ccccc23)ccc1O	-10.3%	–
CCN(CC)S(=O)(=O)c1ccc(N2CCCC2)c(NC(=O)c2ccc([N+](=O)[O-])o2)c1	–	10 µM (active)
COc1ccc(C(=O)CN2C(=O)NC3(CCc4ccccc43)C2=O)c(OC)c1 (stereo not given)	4.95%	–
Cc1cc(C(=O)COc2ccccc2Cl)c(C)n1C1CC1	-11.2%	–
Cc1cccc(C)c1OC(=O)CSc1nnc(-c2ccccc2)o1	-4.66%	–
O=C(CN1C(=O)NC2(CCCC2)C1=O)Nc1cc(C(F)(F)F)ccc1N1CCOCC1	16.6%	–
O=C1c2ccccc2C(=O)C1c1ccccc1F	-1.17%	–
Cc1ccc(NC(=O)CC(=O)Nc2ccc(C)cc2)cc1	3.38%	–
Cc1sc2nc(CSCC(=O)NC3CCCCC3)[nH]c(=O)c2c1C	6.44%	–
COCCN(CCOC)C(=S)Nc1ccccc1Cl	-9.93%	–
CC/C(=C(/c1ccccc1)c1ccc(OCC[N+](C)(C)C)cc1)c1ccccc1	3.46%	–
Cc1cc(C)nc(SCC(=O)c2ccc(Cl)cc2)n1	–	2.82 µM (active)
CCn1nc(C(=O)NNS(=O)(=O)c2cc(/C=C/C(=O)O)cc(OC)c2OC)c2ccccc2c1=O	-16.4%	–
CN[C@H](C(=O)NC[C@H]1O[C@@H](n2cnc3c(N)ncnc32)[C@H](O)[C@@H]1O)[C@@H](C)OCc1ccccc1	49.9%	–
Cc1ccc2nc(-c3ccncc3)cc(C(=O)Nc3ccncc3)c2c1	5.09%	–
CN(C)c1ccc(/C=C2\NC(=S)N(Cc3ccccc3)C2=O)cc1	-24.6%	–
